In PubChem BioAssay (EPA / NIEHS):
Values joined by “and” are separate entries in the source; they are usually repeats but may differ in a detail not shown here. Equal entries are not always repeated. Records with an inconclusive call do not appear. Where a structure was tested more than once in an assay, its records may differ in their call. Active and inactive are the calls of the source. The calls were made as follows, unless noted: active = hit-call score of the fitted dose curve at least 0.9, where 1 is the maximum; inactive = score below 0.9.

Columns and labels:
[1] = molecular target: human RAR-related Orphan Receptor gamma (RORg), RORC (gene 6097) (UniProt P51449); test: ATG_RORg_TRANS: Attagene TRANS-FACTORIAL HepG2 Assay for human RAR-related Orphan Receptor gamma (RORg) (AID 2283011; active = hit-call score of the fitted dose curve at least 0.9, where 1 is the maximum)
Chain of human RAR-related Orphan Receptor gamma (RORg), RORC (gene 6097) (P51449 whole entry, looked up, the tested form may be a part): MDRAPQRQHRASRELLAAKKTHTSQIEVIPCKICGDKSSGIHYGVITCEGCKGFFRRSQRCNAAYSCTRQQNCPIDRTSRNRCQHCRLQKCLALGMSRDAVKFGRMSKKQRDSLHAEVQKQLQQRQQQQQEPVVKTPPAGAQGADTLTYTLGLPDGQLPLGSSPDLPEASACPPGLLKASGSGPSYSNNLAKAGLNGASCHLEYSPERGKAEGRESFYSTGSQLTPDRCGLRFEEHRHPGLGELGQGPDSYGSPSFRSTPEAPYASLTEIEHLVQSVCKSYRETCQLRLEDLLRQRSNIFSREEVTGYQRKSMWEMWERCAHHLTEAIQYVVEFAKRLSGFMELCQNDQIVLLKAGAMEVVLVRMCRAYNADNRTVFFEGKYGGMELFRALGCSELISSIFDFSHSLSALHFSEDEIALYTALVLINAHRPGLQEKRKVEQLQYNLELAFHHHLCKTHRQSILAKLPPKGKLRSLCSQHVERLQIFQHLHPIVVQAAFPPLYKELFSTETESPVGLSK
Method in brief: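 Readout: reporter transcript induction (RT-PCR, fluorescent primer extension, capillary electrophoresis) after 24 h compound exposure of transiently transfected HepG2 cells carrying a RORg-Gal4 chimera and GAL4-UAS reporters; DMSO served as baseline, with increasing signal fitted.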

[2] = molecular target: Retinoic acid receptor RXR-alpha (Homo sapiens) (UniProt P19793); test: ATG_RXRa_TRANS: Attagene TRANS-FACTORIAL HepG2 Assay for human Retinoid X Receptor alpha (RXRa) (AID 2283012; active = hit-call score of the fitted dose curve at least 0.9, where 1 is the maximum)
Chain of Retinoic acid receptor RXR-alpha (Homo sapiens) (P19793 whole entry, looked up, the tested form may be a part): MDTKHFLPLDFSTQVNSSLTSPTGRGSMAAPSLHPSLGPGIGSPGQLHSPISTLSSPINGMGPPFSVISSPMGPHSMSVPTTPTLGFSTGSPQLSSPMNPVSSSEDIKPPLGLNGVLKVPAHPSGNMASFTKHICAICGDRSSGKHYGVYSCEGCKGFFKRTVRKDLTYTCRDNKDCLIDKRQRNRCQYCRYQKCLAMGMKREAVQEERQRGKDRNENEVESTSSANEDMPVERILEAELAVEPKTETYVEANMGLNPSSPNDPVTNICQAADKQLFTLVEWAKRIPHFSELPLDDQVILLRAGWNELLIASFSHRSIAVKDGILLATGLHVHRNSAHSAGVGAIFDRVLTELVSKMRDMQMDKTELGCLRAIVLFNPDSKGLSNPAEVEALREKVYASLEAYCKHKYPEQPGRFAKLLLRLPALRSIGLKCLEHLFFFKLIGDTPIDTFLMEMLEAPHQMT
Method in brief: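 Chimeric NR-GAL4 trans-activation in HepG2, 24 h treatment; reporter transcripts quantified by fluorescence on capillary electrophoresis, analysed for upward change from DMSO.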

[3] = molecular target: human Retinoid X Receptor beta (RXRb), RXRB (gene 6257) (UniProt P28702); test: ATG_RXRb_TRANS: Attagene TRANS-FACTORIAL HepG2 Assay for human Retinoid X Receptor beta (RXRb) (AID 2283013; active = hit-call score of the fitted dose curve at least 0.9, where 1 is the maximum)
Chain of human Retinoid X Receptor beta (RXRb), RXRB (gene 6257) (P28702 whole entry, looked up, the tested form may be a part): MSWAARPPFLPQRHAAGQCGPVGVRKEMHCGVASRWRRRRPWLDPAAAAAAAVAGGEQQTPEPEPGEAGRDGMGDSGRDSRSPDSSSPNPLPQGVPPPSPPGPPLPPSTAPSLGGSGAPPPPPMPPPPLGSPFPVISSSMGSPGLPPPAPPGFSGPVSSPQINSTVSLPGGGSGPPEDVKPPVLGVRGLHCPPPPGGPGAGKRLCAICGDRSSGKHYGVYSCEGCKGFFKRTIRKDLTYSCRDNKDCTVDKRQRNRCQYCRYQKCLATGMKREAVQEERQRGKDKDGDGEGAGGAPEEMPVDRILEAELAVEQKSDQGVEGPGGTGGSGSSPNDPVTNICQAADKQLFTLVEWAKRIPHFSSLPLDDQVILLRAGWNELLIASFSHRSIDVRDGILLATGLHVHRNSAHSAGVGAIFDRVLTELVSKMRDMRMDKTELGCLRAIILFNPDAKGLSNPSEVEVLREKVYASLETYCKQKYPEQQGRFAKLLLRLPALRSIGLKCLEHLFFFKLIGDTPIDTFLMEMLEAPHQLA
Method in brief: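 After a 24 h incubation with test chemical, transfected HepG2 cells carrying NR-Gal4 fusions and GAL4-UAS reporter transcription units yield RNA whose reporter cDNA is FAM-labelled, HpaI-cut and sized by capillary electrophoresis; increases over DMSO are scored.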

[4] = molecular target: human Thyroid Receptor alpha (THRa1), THRA (gene 7067) (UniProt P10827); test: ATG_THRa1_TRANS: Attagene TRANS-FACTORIAL HepG2 Assay for human Thyroid Receptor alpha (THRa1) (AID 2283014; active = hit-call score of the fitted dose curve at least 0.9, where 1 is the maximum)
Chain of human Thyroid Receptor alpha (THRa1), THRA (gene 7067) (P10827 whole entry, looked up, the tested form may be a part): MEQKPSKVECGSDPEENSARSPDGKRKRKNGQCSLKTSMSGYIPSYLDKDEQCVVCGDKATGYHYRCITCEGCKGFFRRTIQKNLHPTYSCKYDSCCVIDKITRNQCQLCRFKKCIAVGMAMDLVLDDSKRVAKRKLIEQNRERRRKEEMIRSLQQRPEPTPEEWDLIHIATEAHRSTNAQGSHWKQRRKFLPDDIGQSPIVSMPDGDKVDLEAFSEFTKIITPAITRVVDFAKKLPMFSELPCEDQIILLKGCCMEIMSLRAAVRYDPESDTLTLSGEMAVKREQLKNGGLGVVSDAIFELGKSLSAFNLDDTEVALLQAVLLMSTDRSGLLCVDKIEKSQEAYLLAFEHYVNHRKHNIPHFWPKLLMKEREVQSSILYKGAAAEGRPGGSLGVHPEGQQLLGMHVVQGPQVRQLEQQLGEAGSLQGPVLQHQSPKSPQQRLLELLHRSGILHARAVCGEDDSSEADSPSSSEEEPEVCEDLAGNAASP
Method in brief: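 HepG2 cells transiently transfected with multiplexed GAL4-UAS reporter units for exogenous chimeric THRa1-Gal4; reporter mRNA measured 24 h after dosing by RT-PCR, 6-FAM labelling, HpaI digestion and capillary electrophoresis. Gain-of-signal fitted versus DMSO baseline.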

[5] = read-out: E-selectin (Homo sapiens) (UniProt P16581); test: BSK_3C_Eselectin: BioMAP Diversity Plus: 3C Assay for Eselectin Biomarker Activity (AID 2283015); details: primary human endothelial cells (HUVEC); actives raise or lower the signal;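 also: cell surface E-selectin protein quantified by ELISA 24 h after dosing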
Method in brief: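 Primary human umbilical vein endothelial cells (3C system) were dosed with chemical and cell-surface E-selectin measured by ELISA 24 h later. Bidirectional curve fitting used DMSO as negative control and baseline.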

[6] = read-out: Interleukin-1 alpha (IL1a), IL1A (gene 3552); test: BSK_BE3C_IL1a: BioMAP Diversity Plus: BE3C Assay for Interleukin-1 alpha (IL1a) Biomarker Activity (AID 2283016); details: primary human bronchial epithelial cells; actives raise or lower the signal
Method in brief: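 Measured in human lung primary bronchial epithelial cells: IL-1a by ELISA at 24 h after dosing, with bidirectional fitting against DMSO.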

[7] = read-out: Monocyte Chemoattractant Protein-1 (MCP1), CCL2 (gene 6347); test: BSK_3C_MCP1: BioMAP Diversity Plus: 3C Assay for Monocyte Chemoattractant Protein-1 (MCP1) Biomarker Activity (AID 2283017); details: primary human endothelial cells (HUVEC); actives raise or lower the signal
Method in brief: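 Primary human umbilical vein endothelial cells (3C system) were exposed to test chemical for 24 h, after which MCP-1 was quantified by ELISA. Activity was fitted bidirectionally against DMSO as negative control and baseline.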

[8] = read-out: Monocyte Chemoattractant Protein-1 (MCP1), CCL2 (gene 6347); test: BSK_4H_MCP1: BioMAP Diversity Plus: 4H Assay for Monocyte Chemoattractant Protein-1 (MCP1) Biomarker Activity (AID 2283018); details: primary human endothelial cells (HUVEC); actives raise or lower the signal
Method in brief: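 Primary human umbilical vein endothelium is exposed to chemical for 24 h before MCP-1 is assayed by ELISA. Concentration-response fitted bidirectionally relative to DMSO.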

[9] = read-out: Human Leukocyte Antigen - DR isotype (HLADR), HLA-DRA (gene 3122); test: BSK_3C_HLADR: BioMAP Diversity Plus: 3C Assay for Human Leukocyte Antigen - DR isotype (HLADR) Biomarker Activity (AID 2283019); details: primary human endothelial cells (HUVEC); actives raise or lower the signal
Method in brief: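 Primary human umbilical vein endothelial cells (3C system) were dosed with compound and cell-surface HLA-DR was quantified by ELISA at 24 h. Activity was fitted bidirectionally against DMSO as negative control and baseline.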

[10] = read-out: Interleukin-8 (IL8), CXCL8 (gene 3576); test: BSK_3C_IL8: BioMAP Diversity Plus: 3C Assay for Interleukin-8 (IL8) Biomarker Activity (AID 2283020); details: primary human endothelial cells (HUVEC); actives raise or lower the signal
Method in brief: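 Using DMSO-treated wells as the baseline, bidirectional curve fitting was applied to ELISA-measured IL-8 from human umbilical vein endothelial cultures sampled 24 h after compound addition.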

[11] = read-out: Monokine induced gamma interferon (MIG), CXCL9 (gene 4283); test: BSK_3C_MIG: BioMAP Diversity Plus: 3C Assay for Monokine induced gamma interferon (MIG) Biomarker Activity (AID 2283021); details: primary human endothelial cells (HUVEC); actives raise or lower the signal
Method in brief: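 ELISA-measured MIG in dosed HUVEC 3C cultures at 24 h, analysed by bidirectional fitting with DMSO defining baseline activity.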

[12] = BSK_3C_SRB: Viability Assessment in the BioMAP Diversity Plus: 3C Assay (AID 2283023); details: primary human endothelial cells (HUVEC);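 also: fitted both ways against DMSO so a hit may be signal rise or drop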
Method in brief: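 Primary human umbilical vein endothelial cells in the 3C system were read 24 h after compound dosing. Total protein was stained with 0.1% sulforhodamine B after 10% TCA fixation and read at 560 nm, with bidirectional fitting against DMSO as baseline.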

[13] = read-out: Matrix Metallopeptidase 1 (MMP1), MMP1 (gene 4312); test: BSK_BE3C_MMP1: BioMAP Diversity Plus: BE3C Assay for Matrix Metallopeptidase 1 (MMP1) Biomarker Activity (AID 2283024); details: primary human bronchial epithelial cells; actives raise or lower the signal
Method in brief: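 In this multiplexed primary-cell system, human bronchial epithelium received chemicals for 24 h before an ELISA for MMP1. Values reflect bidirectional fits normalised to the DMSO baseline.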

[14] = read-out: Pselectin, SELP (gene 6403); test: BSK_4H_Pselectin: BioMAP Diversity Plus: 4H Assay for Pselectin Biomarker Activity (AID 2283026); details: primary human endothelial cells (HUVEC); actives raise or lower the signal
Method in brief: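 Bidirectional fits against DMSO gave the endpoint. Cells: primary human umbilical vein endothelium, chemical-treated for 24 h before ELISA detection of P-selectin.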

[15] = BSK_4H_SRB: Viability Assessment in the BioMAP Diversity Plus: 4H Assay (AID 2283027); details: primary human endothelial cells (HUVEC);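 also: cells exposed to compound for 24 h before staining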;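 as to AC50: curves fitted both ways versus DMSO so AC50 may be loss or gain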
Method in brief: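 Cytotoxicity readout: sulforhodamine B (0.1%) staining of total protein after 10% TCA fixation, measured at 560 nm in human umbilical vein endothelium at 24 h. DMSO set the baseline; fitting was bidirectional.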

[16] = read-out: Thrombomodulin, THBD (gene 7056); test: BSK_3C_Thrombomodulin: BioMAP Diversity Plus: 3C Assay for Thrombomodulin Biomarker Activity (AID 2283029); details: primary human endothelial cells (HUVEC); actives raise or lower the signal
Method in brief: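 In a multiplexed primary-cell system, human umbilical vein endothelium received chemical and was assayed 24 h later for thrombomodulin by ELISA. Parallel cultures were SRB-stained (0.1% SRB after 10% TCA fixation, read at 560 nm) to flag cytotoxicity.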

[17] = molecular target: human RAR-related Orphan Receptor beta (RORb), RORB (gene 6096) (UniProt Q92753); test: ATG_RORb_TRANS: Attagene TRANS-FACTORIAL HepG2 Assay for human RAR-related Orphan Receptor beta (RORb) (AID 2283010; active = hit-call score of the fitted dose curve at least 0.9, where 1 is the maximum)
Chain of human RAR-related Orphan Receptor beta (RORb), RORB (gene 6096) (Q92753 whole entry, looked up, the tested form may be a part): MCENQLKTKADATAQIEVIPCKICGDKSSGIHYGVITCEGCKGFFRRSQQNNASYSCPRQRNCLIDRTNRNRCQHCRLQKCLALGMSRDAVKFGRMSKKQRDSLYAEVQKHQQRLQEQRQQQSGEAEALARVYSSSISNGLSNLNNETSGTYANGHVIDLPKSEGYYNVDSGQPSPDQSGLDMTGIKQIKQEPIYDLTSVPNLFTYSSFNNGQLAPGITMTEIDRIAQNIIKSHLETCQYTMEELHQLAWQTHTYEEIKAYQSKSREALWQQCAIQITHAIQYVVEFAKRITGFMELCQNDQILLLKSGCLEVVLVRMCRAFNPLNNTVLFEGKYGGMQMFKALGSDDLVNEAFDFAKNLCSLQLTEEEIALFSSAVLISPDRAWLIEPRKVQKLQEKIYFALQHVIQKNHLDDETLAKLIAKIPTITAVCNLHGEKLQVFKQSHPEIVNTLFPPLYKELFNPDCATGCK
Method in brief: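 Multiplexed transcription-factor reporter assay: HepG2 cells transiently carrying NR-Gal4/GAL4-UAS constructs, 24 h treatment, mRNA quantified by RT-PCR plus capillary electrophoresis fluorescence; activity scored as induction over DMSO.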

[18] = molecular target: human Vitamin D Receptor (VDR), VDR (gene 7421) (UniProt P11473); test: ATG_VDR_TRANS: Attagene TRANS-FACTORIAL HepG2 Assay for human Vitamin D Receptor (VDR) (AID 2283022; active = hit-call score of the fitted dose curve at least 0.9, where 1 is the maximum)
Chain of human Vitamin D Receptor (VDR), VDR (gene 7421) (P11473 whole entry, looked up, the tested form may be a part): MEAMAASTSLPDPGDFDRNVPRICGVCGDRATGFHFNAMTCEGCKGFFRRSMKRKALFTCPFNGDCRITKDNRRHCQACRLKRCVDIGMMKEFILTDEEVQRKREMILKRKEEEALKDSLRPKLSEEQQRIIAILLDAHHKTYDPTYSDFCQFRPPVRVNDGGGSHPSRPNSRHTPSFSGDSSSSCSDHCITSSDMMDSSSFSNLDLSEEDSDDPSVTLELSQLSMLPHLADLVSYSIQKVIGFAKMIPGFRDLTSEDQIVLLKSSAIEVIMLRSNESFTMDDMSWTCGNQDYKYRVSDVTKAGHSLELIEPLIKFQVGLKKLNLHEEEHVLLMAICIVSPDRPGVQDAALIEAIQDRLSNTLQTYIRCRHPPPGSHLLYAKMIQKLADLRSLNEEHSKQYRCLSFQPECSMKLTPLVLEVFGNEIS
Method in brief: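 HepG2 cells were transiently transfected with multiple GAL4-UAS reporter units, so signal reflects exogenous chimeric receptor-Gal4 activity. After 24 h compound exposure, reporter mRNA was measured by RT-PCR, fluorescent labelling and capillary electrophoresis, fitted for gain of signal versus DMSO.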

[19] = BSK_BE3C_SRB: Viability Assessment in the BioMAP Diversity Plus: BE3C Assay (AID 2283028); details: primary human bronchial epithelial cells
Method in brief: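 Human primary bronchial epithelial cells were exposed to test chemicals for 24 h. Total protein in parallel cultures was then measured by staining with 0.1% sulforhodamine B after 10% TCA fixation, with absorbance read at 560 nm. Activity was fitted bidirectionally against DMSO.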

[20] = BSK_3C_Vis: BioMAP Diversity Plus: 3C Assay for Morphology Visualization (AID 2283025); details: primary human endothelial cells (HUVEC);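 also: fitted both ways so gain or loss versus DMSO counts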;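 as to AC50: light microscopy image of cell morphology used as background control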
Method in brief: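 Light-microscopy morphology readout, 24 h exposure, human primary umbilical vein endothelium; analysed relative to DMSO with bidirectional fitting.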

Measured: AC50

Chain of E-selectin (Homo sapiens) (P16581 whole entry, looked up): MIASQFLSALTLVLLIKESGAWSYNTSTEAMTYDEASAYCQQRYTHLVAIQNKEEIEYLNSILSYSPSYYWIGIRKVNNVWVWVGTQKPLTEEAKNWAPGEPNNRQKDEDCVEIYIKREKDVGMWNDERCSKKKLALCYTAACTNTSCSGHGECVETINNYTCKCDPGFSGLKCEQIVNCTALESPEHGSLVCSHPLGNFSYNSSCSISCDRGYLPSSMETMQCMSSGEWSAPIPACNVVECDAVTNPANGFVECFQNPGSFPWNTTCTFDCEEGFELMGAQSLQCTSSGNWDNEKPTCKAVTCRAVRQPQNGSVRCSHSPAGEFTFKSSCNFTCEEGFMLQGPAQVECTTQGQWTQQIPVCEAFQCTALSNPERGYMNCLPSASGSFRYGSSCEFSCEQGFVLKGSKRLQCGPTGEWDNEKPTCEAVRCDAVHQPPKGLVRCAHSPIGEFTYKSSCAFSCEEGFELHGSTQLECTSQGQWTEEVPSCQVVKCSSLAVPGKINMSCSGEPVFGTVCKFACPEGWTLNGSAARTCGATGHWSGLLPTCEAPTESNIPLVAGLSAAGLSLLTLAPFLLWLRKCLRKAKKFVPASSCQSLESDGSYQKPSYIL

O=C(O)C(F)(F)C(F)(F)C(F)(F)C(F)(F)C(F)(F)C(F)(F)C(F)(F)C(F)(F)C(F)(F)C(F)(F)C(F)(F)C(F)(F)C(F)(F)F
not listed: [17] | [18] | [19] | [20]
inactive: all other assays above

FC(F)(F)C(F)(F)C(F)(F)C(F)(F)C(F)(F)CCI
active: [3] 35.9 µM | [13] 30 µM and 19.5 µM
not listed: [16] | [20]
inactive: all other assays above

O=S(=O)(O)C(F)(F)C(F)(F)C(F)(F)C(F)(F)C(F)(F)C(F)(F)C(F)(F)F
active: [13] 8.64 µM and 15.6 µM
not listed: [4] | [5] | [7] | [18] | [20]
inactive: all other assays above

[Co]
inactive: [1] | [2] | [3] | [4]

CCc1ccc(C(c2ccc(CC)cc2)C(Cl)Cl)cc1
active: [7] 12.9 µM | [8] 10.7 µM | [9] 11.8 µM | [10] 11.6 µM | [12] 12.5 µM | [13] 7.64 µM | [20] 13 µM | [15] 15 µM
not listed: [16] | [17]
inactive: all other assays above

O=C(O)C(F)(OC(F)(F)C(F)(OC(F)(F)C(F)(F)C(F)(F)F)C(F)(F)F)C(F)(F)F (centres undefined)
inactive: [17] | [2] | [3] | [6] | [8] | [9] | [10] | [11] | [18] | [12] | [13] | [14] | [15] | [16]
active: [3] 41.7 µM

CCCCCCCOC(=O)c1ccccc1C(=O)OCCCCCCC
not listed: [2] | [3] | [5] | [7] | [16] | [18]
inactive: all other assays above

O=S(=O)(O)c1ccc2ccccc2c1
inactive: [17] | [2] | [4] | [18]

CCN(CC)c1ccc2c(C)cc(=O)oc2c1
active: [3] 26.5 µM | [9] 31.3 µM | [20] 37.5 µM
not listed: [5] | [16] | [17] | [18]
inactive: all other assays above

OC[C@@H](O)[C@@H](O)[C@H](O)[C@@H](O)CO
active: [3] 35.1 µM
inactive: [1] | [2] | [3] | [18]

CCO[Si](CCC(F)(F)C(F)(F)C(F)(F)C(F)(F)C(F)(F)C(F)(F)F)(OCC)OCC
not listed: [5] | [7] | [16] | [17] | [19] | [20]
inactive: all other assays above

C=CC/C=C/C/C=C/C/C=C/C
active: [3] 100 µM
not listed: [5] | [17] | [18] | [19]
inactive: all other assays above

CC(C)(C)c1ccc(OC2CCCCC2O)cc1 (centres undefined)
active: [2] 26.2 µM
inactive: [1] | [3] | [4] | [18]

Nc1cc(Cl)c(N)c(Cl)c1
inactive: [1] | [2] | [3] | [4] | [18]

N=C(N)C(F)(F)C(F)(F)C(F)(F)C(F)(F)C(F)(F)C(F)(F)C(F)(F)F
active: [9] 30 µM | [12] 54.9 µM | [13] 19.4 µM | [15] 48.5 µM
inactive: [17] | [1] | [2] | [3] | [6] | [8] | [9] | [10] | [11] | [18] | [12] | [13] | [14] | [15] | [19]
